According to PubChem BioAssay:
The source made the active and inactive calls.

Assays:
[1] = binders of probe aFSTL3 on microarray, primary screen, stem cell growth factor project, biochemical, small-molecule microarray, fluorescence 635/667 (AID 1064); conditions: higher = more signal;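 note: measures binding of the biotinylated anti-FSTL3 antibody to printed compounds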
[2] = binders from COS7 lysate, DM2A8 probe, primary screen, torsin A project, cell lysate, small-molecule microarray, fluorescence 635/667 (AID 1065); conditions: higher = more signal, COS7 lysate expressing mutant human TOR1A
[3] = binders of probe aFGF2 on microarray, primary screen, stem cell growth factor project, biochemical, small-molecule microarray, fluorescence 635/667 (AID 1067); conditions: higher = more signal;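 note: measures binding of biotinylated aFGF2 protein to printed compounds on slides; z-score merges feature fluorescence and signal-to-noise across triplicate slides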
[4] = binders of probe aFGF10 on microarray, primary screen, stem cell growth factor project, biochemical, small-molecule microarray, fluorescence 635/667 (AID 1071); conditions: higher = more signal;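 note: score merges 667 nm spot intensity and signal to noise from triplicate slides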
[5] = target: Neurogenic locus notch homolog protein 2 (Homo sapiens) (UniProt Q04721); assay: Notch2 binders on small-molecule microarrays, primary screen, biochemical, small-molecule microarray, 635 nm fluorescence, stem cell growth factors (AID 1073); conditions: Notch2 binding, higher = more signal
Chain of Neurogenic locus notch homolog protein 2 (Homo sapiens) (Q04721 whole entry, looked up, canonical isoform): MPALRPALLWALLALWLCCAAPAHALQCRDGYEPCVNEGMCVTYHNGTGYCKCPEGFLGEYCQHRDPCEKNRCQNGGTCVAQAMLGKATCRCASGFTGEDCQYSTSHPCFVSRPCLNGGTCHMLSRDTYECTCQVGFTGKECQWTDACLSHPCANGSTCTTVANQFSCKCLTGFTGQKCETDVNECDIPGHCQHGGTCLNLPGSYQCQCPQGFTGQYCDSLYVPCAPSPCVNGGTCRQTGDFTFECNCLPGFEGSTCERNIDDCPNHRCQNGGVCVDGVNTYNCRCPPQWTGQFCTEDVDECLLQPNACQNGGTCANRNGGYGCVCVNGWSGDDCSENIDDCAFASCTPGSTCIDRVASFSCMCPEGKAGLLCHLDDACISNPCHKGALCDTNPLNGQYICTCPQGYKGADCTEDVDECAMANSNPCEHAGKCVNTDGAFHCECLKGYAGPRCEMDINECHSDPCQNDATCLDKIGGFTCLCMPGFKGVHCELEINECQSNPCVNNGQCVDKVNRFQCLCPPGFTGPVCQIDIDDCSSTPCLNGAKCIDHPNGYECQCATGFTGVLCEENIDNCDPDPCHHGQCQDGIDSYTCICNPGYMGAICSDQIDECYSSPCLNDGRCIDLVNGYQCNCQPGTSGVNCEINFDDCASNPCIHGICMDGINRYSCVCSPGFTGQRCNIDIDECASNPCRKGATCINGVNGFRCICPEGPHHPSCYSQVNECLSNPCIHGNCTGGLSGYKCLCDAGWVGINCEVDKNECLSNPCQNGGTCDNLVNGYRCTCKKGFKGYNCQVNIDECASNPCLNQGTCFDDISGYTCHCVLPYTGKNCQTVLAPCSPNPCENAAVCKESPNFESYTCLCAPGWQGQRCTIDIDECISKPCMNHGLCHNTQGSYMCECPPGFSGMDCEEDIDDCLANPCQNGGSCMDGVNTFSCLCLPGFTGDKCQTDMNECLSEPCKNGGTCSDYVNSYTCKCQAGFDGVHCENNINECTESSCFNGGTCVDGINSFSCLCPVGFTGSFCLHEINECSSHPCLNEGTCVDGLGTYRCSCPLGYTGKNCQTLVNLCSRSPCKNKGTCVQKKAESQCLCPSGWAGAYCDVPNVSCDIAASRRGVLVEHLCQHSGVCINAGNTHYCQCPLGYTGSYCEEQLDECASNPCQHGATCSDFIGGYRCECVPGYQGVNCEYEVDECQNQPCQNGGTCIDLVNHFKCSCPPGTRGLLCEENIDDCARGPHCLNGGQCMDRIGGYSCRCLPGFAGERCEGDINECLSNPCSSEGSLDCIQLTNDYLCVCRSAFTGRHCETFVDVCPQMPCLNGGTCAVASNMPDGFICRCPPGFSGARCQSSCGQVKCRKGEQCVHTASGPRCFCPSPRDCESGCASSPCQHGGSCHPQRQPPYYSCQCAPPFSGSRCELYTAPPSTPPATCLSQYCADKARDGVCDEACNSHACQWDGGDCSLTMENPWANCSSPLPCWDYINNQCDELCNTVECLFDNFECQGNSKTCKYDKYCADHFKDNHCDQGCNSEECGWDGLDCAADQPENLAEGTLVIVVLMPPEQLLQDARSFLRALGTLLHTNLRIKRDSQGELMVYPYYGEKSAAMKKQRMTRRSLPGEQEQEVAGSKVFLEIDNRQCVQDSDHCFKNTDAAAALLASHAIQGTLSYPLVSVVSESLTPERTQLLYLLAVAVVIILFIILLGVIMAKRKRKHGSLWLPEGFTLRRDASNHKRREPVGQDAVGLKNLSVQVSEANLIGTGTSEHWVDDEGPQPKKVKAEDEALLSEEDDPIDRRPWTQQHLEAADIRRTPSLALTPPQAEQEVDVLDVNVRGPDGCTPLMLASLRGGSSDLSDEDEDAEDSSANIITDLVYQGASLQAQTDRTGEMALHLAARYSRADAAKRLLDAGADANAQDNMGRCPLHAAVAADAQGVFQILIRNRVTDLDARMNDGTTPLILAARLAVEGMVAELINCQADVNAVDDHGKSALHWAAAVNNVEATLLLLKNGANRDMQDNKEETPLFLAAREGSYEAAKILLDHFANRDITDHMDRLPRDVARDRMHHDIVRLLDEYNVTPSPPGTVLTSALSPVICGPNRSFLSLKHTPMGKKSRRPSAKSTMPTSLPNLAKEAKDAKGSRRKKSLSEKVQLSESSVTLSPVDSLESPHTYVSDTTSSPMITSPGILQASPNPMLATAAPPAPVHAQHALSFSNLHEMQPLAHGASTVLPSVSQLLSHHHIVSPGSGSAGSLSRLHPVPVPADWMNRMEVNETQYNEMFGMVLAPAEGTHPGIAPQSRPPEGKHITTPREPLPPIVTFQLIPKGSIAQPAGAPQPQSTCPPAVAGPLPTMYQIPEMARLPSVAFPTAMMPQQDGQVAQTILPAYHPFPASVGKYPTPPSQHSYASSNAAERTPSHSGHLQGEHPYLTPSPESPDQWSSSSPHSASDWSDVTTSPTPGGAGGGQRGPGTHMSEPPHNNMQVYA

[6] = target: Pro-neuregulin-1, membrane-bound isoform (Homo sapiens) (UniProt Q02297); assay: NRG1 binders on small-molecule microarrays, primary screen, psychiatric disease protein project, biochemical, small-molecule microarray, fluorescence 635/667 (AID 1075); conditions: NRG1 binding, 635 nm fluorescence, higher = more signal;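 note: score combines 667 nm spot fluorescence with signal to noise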
Chain of Pro-neuregulin-1, membrane-bound isoform (Homo sapiens) (Q02297 whole entry, looked up, the tested form may be a part, canonical isoform): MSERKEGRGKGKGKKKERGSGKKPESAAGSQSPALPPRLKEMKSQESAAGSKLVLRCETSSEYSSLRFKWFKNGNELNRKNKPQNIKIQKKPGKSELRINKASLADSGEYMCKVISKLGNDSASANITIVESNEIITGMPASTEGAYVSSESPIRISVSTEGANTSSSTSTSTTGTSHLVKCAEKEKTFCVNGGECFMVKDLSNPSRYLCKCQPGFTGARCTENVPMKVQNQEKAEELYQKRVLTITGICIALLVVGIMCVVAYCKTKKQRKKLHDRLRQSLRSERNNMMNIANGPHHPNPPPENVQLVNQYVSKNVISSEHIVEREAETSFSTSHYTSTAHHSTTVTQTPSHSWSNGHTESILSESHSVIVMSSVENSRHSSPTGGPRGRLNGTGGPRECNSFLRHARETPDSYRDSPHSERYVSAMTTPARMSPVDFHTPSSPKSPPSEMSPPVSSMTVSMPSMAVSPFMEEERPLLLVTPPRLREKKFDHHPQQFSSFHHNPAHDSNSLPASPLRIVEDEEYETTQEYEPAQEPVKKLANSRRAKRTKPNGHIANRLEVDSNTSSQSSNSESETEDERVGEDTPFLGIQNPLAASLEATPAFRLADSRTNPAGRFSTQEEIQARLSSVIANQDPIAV

[7] = tested on: Neuregulin-1 EGF-like domain; assay: binders of neuregulin-1 EGF-like domain, primary screen, biochemical, small-molecule microarray, 635 nm fluorescence (AID 1081); conditions: small-molecule microarray binding, higher = more signal;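 note: binding of the protein to compounds printed on small-molecule microarray slides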
[8] = FRG1 promoter luciferase signal modulators, primary screen, FRG1 inhibition for FSHD, cell-based, C2C12 myotubes, firefly/Renilla luciferase, luminescence (AID 1084); conditions: higher = more signal, called active from +8 up or from −8 down
[9] = binders of probe aFST on microarray, primary screen, stem cell growth factor project, biochemical, small-molecule microarray, fluorescence 635/667 (AID 1086); conditions: higher = more signal;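 note: score merges 667 nm fluorescence with signal-to-noise of each printed compound spot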
[10] = binders of probe aHhip on microarray, primary screen, stem cell growth factor project, biochemical, small-molecule microarray, fluorescence 635/667 (AID 1087); conditions: higher = more signal;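 note: score merges spot fluorescence at 667nm with spot signal to noise ratio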

Q: For `O=C1C2C=CC(C(O)c3cccs3)N(Nc3ccc([N+](=O)[O-])cc3)C2C(=O)N1c1ccccc1` (stereo not given), which composite z-score [1] is on record?
A: 0.102

Q: What about the composite z-score [2] of the same compound?
A: -0.0628

Q: What about the composite z-score [3] of the same compound?
A: 0.0543

Q: What about the composite z-score [4] of the same compound?
A: 0.362

Q: And the composite z-score [5]?
A: 1.19

Q: What about the composite z-score [6] of the same compound?
A: 1.67

Q: And the composite z-score [7]?
A: 1.23

Q: And the z-score [8]?
A: 1.05 (inactive)

Q: And the composite z-score [9]?
A: 0.611

Q: And the composite z-score [10]?
A: 0.154

Q: What does the source list for `O=C(NCCN1CCOCC1)[C@@H]1c2ccccc2C(=O)N(Cc2ccccc2C(F)(F)F)[C@H]1c1ccc(CO)cc1`?
A: composite z-score [1]: -1.15; composite z-score [2]: -0.438; composite z-score [3]: -0.319; composite z-score [4]: -0.613; composite z-score [5]: -1.2; composite z-score [6]: 0.875; composite z-score [7]: -0.755; z-score [8]: -1.79 (inactive); composite z-score [9]: 0.48; composite z-score [10]: -0.504

Q: What does the source list for `C=CCNC(=O)[C@H]1[C@@H]2C(=O)O[C@@H](c3ccccc3)[C@@H](c3ccccc3)N2[C@@H](c2ccc(OCCO)cc2)[C@]12C(=O)Nc1ccc(C#CC3(O)CCCCCC3)cc12`?
A: composite z-score [1]: 0.604; composite z-score [2]: 0.648; composite z-score [3]: -0.0065; composite z-score [4]: 1.1; composite z-score [5]: 1.54; composite z-score [6]: 1.43; composite z-score [7]: 1.1; z-score [8]: -0.486 (inactive); composite z-score [9]: 0.229; composite z-score [10]: 0.306

Q: Which results are given for `CN(C)CCCCNC(=O)[C@H]1C[C@H]2C(=O)N3CCC[C@H]3C(=O)N2[C@H]1c1cccc(OCCO)c1`?
A: composite z-score [1]: 0.429; composite z-score [2]: 0.76; composite z-score [3]: -0.0386; composite z-score [4]: 0.0348; composite z-score [5]: -0.182; composite z-score [6]: 1.94; composite z-score [7]: 1.28; z-score [8]: 3.81 (inactive); composite z-score [9]: 0.081; composite z-score [10]: 0.565

Q: Which composite z-score [1] does the source give for `O=C(NCc1ccccc1)[C@@H]1c2ccccc2C(=O)N(Cc2ccc(OC(F)(F)F)cc2)[C@H]1c1ccc(CO)cc1` here?
A: 0.85

Q: And the composite z-score [2]?
A: 0.0787

Q: And the composite z-score [3]?
A: -0.0784

Q: And the composite z-score [4]?
A: -0.225

Q: And the composite z-score [5]?
A: -0.674

Q: And the composite z-score [6]?
A: 1.19

Q: And the composite z-score [7]?
A: 0.921

Q: And the z-score [8]?
A: -1.37 (inactive)

Q: And the composite z-score [9]?
A: 0.0209

Q: What about the composite z-score [10] of the same compound?
A: 0.321

Q: For `CCCCN1CC=CC23O[C@@H]4/C=C\CCCOC(=O)C4[C@H]2C(=O)N(C(CO)C(C)C)[C@@H]3C1=O` (stereo not given in full), which composite z-score [1] is on record?
A: -0.1

Q: And the composite z-score [2]?
A: 0.0253

Q: What about the composite z-score [3] of the same compound?
A: -0.101

Q: And the composite z-score [4]?
A: 0.728

Q: What about the composite z-score [5] of the same compound?
A: -0.185

Q: What about the composite z-score [6] of the same compound?
A: -0.164

Q: What about the composite z-score [7] of the same compound?
A: 1.47

Q: What about the z-score [8] of the same compound?
A: 0.723 (inactive)

Q: And the composite z-score [9]?
A: -0.228

Q: What about the composite z-score [10] of the same compound?
A: -0.236

Q: What does the source list for `CN1C(=O)C2C=CC(C(O)c3ccc(-c4ccccc4)s3)N(NC(=O)OC(C)(C)C)C2C1=O` (stereo not given)?
A: composite z-score [1]: 0.905; composite z-score [2]: 0.286; composite z-score [3]: -0.229; composite z-score [4]: 0.419; composite z-score [5]: 1.58; composite z-score [6]: 1.88; composite z-score [7]: 1.21; z-score [8]: 0.392 (inactive); composite z-score [9]: 0.913; composite z-score [10]: -0.0618

Q: Which composite z-score [1] does the source give for `CC(C)(C)OC(=O)CC[C@@]1(C(=O)NCCN2CCOCC2)N=C(c2ccc(OCCCO)cc2)O[C@@H]1c1ccccc1CN=[N+]=[N-]` here?
A: 0.202

Q: What about the composite z-score [2] of the same compound?
A: 0.213

Q: What about the composite z-score [3] of the same compound?
A: 0.0154

Q: What about the composite z-score [4] of the same compound?
A: 0.167

Q: And the composite z-score [5]?
A: 0.422

Q: What about the composite z-score [6] of the same compound?
A: 1.54

Q: And the composite z-score [7]?
A: 0.914

Q: And the z-score [8]?
A: 5.92 (inactive)

Q: And the composite z-score [9]?
A: 0.157

Q: What about the composite z-score [10] of the same compound?
A: 0.0106

Q: What does the source list for `COc1cc(C(O)C2C=CC3C(=O)N(c4ccccc4)C(=O)C3N2Nc2ccccc2)cc(OC)c1OC` (stereo not given)?
A: composite z-score [1]: 0.251; composite z-score [2]: 0.36; composite z-score [3]: 0.218; composite z-score [4]: 1.14; composite z-score [5]: 1.68; composite z-score [6]: 1.92; composite z-score [7]: 1.17; z-score [8]: 1.07 (inactive); composite z-score [9]: 1.48; composite z-score [10]: 0.189

Q: Which composite z-score [1] does the source give for `C[N+](C)(C)CCCCNC(=O)[C@H]1C[C@H]2C(=O)N[C@@H](Cc3ccccc3)C(=O)N2[C@H]1c1cccc(OCCO)c1` here?
A: -0.397

Q: What about the composite z-score [2] of the same compound?
A: 1.29

Q: What about the composite z-score [3] of the same compound?
A: -0.0375

Q: And the composite z-score [4]?
A: 1.21

Q: What about the composite z-score [5] of the same compound?
A: 0.641

Q: And the composite z-score [6]?
A: 1.06

Q: What about the composite z-score [7] of the same compound?
A: 1.36

Q: What about the z-score [8] of the same compound?
A: 2.28 (inactive)

Q: And the composite z-score [9]?
A: 0.435

Q: And the composite z-score [10]?
A: 0.0373

Q: Which results are given for `[N-]=[N+]=Nc1ccccc1C[C@@]1(C(=O)NCC(O)CO)N=C(c2ccc(OCCCO)cc2)O[C@@H]1c1ccccc1` (stereo not given in full)?
A: composite z-score [1]: 0.134; composite z-score [2]: -0.243; composite z-score [3]: -0.073; composite z-score [4]: 0.165; composite z-score [5]: 0.513; composite z-score [6]: 0.706; composite z-score [7]: 1.1; z-score [8]: -2.46 (inactive); composite z-score [9]: 0.146; composite z-score [10]: -0.0994

Q: What does the source list for `COC(=O)[C@@]1(Cc2ccccc2)[C@H]2c3cc(C(=O)N(C)C)n(Cc4ccc(S(C)(=O)=O)cc4)c3C[C@H]2CN1C(=O)c1ccccc1`?
A: composite z-score [1]: 0.442; composite z-score [2]: 0.198; composite z-score [3]: 0.431; composite z-score [4]: 0.443; composite z-score [5]: 1.48; composite z-score [6]: 2.03; composite z-score [7]: 1.22; z-score [8]: 2.39 (inactive); composite z-score [9]: 0.744; composite z-score [10]: -0.118

Q: For `COCCOC(=O)N1C(=O)[C@@]2(c3cc(C#CC4(O)CCCCCC4)ccc31)[C@H](c1ccc(O)cc1)N1[C@H](c3ccccc3)[C@H](c3ccccc3)OC(=O)[C@H]1[C@@H]2C(=O)N1CCCCCCC1`, which composite z-score [1] is on record?
A: 2.85

Q: What about the composite z-score [2] of the same compound?
A: 0.567

Q: What about the composite z-score [3] of the same compound?
A: 0.0059

Q: And the composite z-score [4]?
A: 0.83

Q: What about the composite z-score [5] of the same compound?
A: 0.547

Q: And the composite z-score [6]?
A: 0.903

Q: And the composite z-score [7]?
A: 1.15

Q: And the z-score [8]?
A: -0.0559 (inactive)

Q: What about the composite z-score [9] of the same compound?
A: 2.06

Q: And the composite z-score [10]?
A: 1.39

Q: With `CC(C)C(=C=CC[C@H](O)c1ccccc1OCCO)C[C@H](O)c1cc(Cl)cc(Cl)c1O` as the compound, how does the composite z-score [1] read?
A: -0.435

Q: What about the composite z-score [2] of the same compound?
A: 0.807

Q: And the composite z-score [3]?
A: -0.0266

Q: And the composite z-score [4]?
A: 0.742

Q: And the composite z-score [5]?
A: 0.648

Q: What about the composite z-score [6] of the same compound?
A: 1.6

Q: And the composite z-score [7]?
A: 0.889

Q: What about the z-score [8] of the same compound?
A: -0.926 (inactive)

Q: What about the composite z-score [9] of the same compound?
A: 0.454

Q: And the composite z-score [10]?
A: 0.0505

Q: Which results are given for `CO[C@H]1O[C@H](CO)[C@@H](OC(=O)Nc2ccccc2-c2ccccc2)[C@H](OC(=O)Nc2ccccc2)[C@H]1OC(=O)Nc1ccccc1`?
A: composite z-score [1]: 0.164; composite z-score [2]: 0.514; composite z-score [3]: -0.0067; composite z-score [4]: 1.25; composite z-score [5]: 1.48; composite z-score [6]: 1.55; composite z-score [7]: 1.33; z-score [8]: 1.66 (inactive); composite z-score [9]: 0.941; composite z-score [10]: -0.0237

Q: Which results are given for `CC1CC/C=C\[C@H]2OC34C=CCN(CCN5CCOCC5)C(=O)[C@H]3N(CCCO)C(=O)[C@@H]4C2C(=O)O1` (stereo not given in full)?
A: composite z-score [1]: -0.215; composite z-score [2]: 0.0721; composite z-score [3]: -0.183; composite z-score [4]: -0.0957; composite z-score [5]: -0.475; composite z-score [6]: -0.376; composite z-score [7]: 1.07; z-score [8]: 0.149 (inactive); composite z-score [9]: -0.354; composite z-score [10]: -0.0994
